Assay [1] is described as follows: binders of probe aFSTL3 on microarray, primary screen, stem cell growth factor project, biochemical, small-molecule microarray, fluorescence 635/667 (AID 1064).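 Also: measures binding of the biotinylated anti-FSTL3 antibody to printed compounds.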 As to conditions: higher = more signal.
The nature of assay [2]: binders from COS7 lysate, DM2A8 probe, primary screen, torsin A project, cell lysate, small-molecule microarray, fluorescence 635/667 (AID 1065). The following applies: higher = more signal, COS7 lysate expressing mutant human TOR1A.
The nature of assay [3]: binders of probe aFGF2 on microarray, primary screen, stem cell growth factor project, biochemical, small-molecule microarray, fluorescence 635/667 (AID 1067).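 Also: measures binding of biotinylated aFGF2 protein to printed compounds on slides; z-score merges feature fluorescence and signal-to-noise across triplicate slides.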 The following applies: higher = more signal.
A short description of assay [4]: binders of probe aFGF10 on microarray, primary screen, stem cell growth factor project, biochemical, small-molecule microarray, fluorescence 635/667 (AID 1071).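 Also: score merges 667 nm spot intensity and signal to noise from triplicate slides.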 As to conditions: higher = more signal.
The target in assay [5] is Neurogenic locus notch homolog protein 2 (Homo sapiens) (UniProt Q04721). The assay can be described thus: Notch2 binders on small-molecule microarrays, primary screen, biochemical, small-molecule microarray, 635 nm fluorescence, stem cell growth factors (AID 1073). The following applies: Notch2 binding, higher = more signal.
Assay [6] has as its target Pro-neuregulin-1, membrane-bound isoform (Homo sapiens) (UniProt Q02297). Nature of the assay: NRG1 binders on small-molecule microarrays, primary screen, psychiatric disease protein project, biochemical, small-molecule microarray, fluorescence 635/667 (AID 1075).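 Also: score combines 667 nm spot fluorescence with signal to noise.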 As to conditions: NRG1 binding, 635 nm fluorescence, higher = more signal.
Assay [7] relates to Neuregulin-1 EGF-like domain. Nature of the assay: binders of neuregulin-1 EGF-like domain, primary screen, biochemical, small-molecule microarray, 635 nm fluorescence (AID 1081).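 Also: binding of the protein to compounds printed on small-molecule microarray slides.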 As to conditions: small-molecule microarray binding, higher = more signal.
A short description of assay [8]: FRG1 promoter luciferase signal modulators, primary screen, FRG1 inhibition for FSHD, cell-based, C2C12 myotubes, firefly/Renilla luciferase, luminescence (AID 1084). The following applies: higher = more signal, called active from +8 up or from −8 down.
Assay [9] can be described thus: binders of probe aFST on microarray, primary screen, stem cell growth factor project, biochemical, small-molecule microarray, fluorescence 635/667 (AID 1086).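 Also: score merges 667 nm fluorescence with signal-to-noise of each printed compound spot.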 As to conditions: higher = more signal.
Assay [10] can be described thus: binders of probe aHhip on microarray, primary screen, stem cell growth factor project, biochemical, small-molecule microarray, fluorescence 635/667 (AID 1087).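 Also: score merges spot fluorescence at 667nm with spot signal to noise ratio.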 As to conditions: higher = more signal.

Activity calls are given as the source filed them.

Pro-neuregulin-1, membrane-bound isoform (Homo sapiens), sequence (Q02297 whole entry, looked up, the tested form may be a part, canonical isoform): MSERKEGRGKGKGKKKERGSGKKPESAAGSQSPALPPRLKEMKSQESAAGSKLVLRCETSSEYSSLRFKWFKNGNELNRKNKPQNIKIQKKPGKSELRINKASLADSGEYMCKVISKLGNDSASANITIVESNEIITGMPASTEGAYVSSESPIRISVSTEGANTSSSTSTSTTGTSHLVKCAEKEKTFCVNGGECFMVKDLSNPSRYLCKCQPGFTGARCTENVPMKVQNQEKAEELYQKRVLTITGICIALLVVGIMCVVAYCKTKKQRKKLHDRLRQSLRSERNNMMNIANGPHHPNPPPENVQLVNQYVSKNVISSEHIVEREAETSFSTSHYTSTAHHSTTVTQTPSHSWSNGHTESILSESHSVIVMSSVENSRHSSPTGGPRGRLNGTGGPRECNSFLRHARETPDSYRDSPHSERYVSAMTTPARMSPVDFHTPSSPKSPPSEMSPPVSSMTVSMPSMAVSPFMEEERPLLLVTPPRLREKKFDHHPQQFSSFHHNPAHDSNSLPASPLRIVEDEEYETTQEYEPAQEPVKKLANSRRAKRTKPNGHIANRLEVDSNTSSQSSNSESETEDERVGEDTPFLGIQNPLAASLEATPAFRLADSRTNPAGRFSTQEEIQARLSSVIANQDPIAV
Neurogenic locus notch homolog protein 2 (Homo sapiens), sequence (Q04721 whole entry, looked up, canonical isoform): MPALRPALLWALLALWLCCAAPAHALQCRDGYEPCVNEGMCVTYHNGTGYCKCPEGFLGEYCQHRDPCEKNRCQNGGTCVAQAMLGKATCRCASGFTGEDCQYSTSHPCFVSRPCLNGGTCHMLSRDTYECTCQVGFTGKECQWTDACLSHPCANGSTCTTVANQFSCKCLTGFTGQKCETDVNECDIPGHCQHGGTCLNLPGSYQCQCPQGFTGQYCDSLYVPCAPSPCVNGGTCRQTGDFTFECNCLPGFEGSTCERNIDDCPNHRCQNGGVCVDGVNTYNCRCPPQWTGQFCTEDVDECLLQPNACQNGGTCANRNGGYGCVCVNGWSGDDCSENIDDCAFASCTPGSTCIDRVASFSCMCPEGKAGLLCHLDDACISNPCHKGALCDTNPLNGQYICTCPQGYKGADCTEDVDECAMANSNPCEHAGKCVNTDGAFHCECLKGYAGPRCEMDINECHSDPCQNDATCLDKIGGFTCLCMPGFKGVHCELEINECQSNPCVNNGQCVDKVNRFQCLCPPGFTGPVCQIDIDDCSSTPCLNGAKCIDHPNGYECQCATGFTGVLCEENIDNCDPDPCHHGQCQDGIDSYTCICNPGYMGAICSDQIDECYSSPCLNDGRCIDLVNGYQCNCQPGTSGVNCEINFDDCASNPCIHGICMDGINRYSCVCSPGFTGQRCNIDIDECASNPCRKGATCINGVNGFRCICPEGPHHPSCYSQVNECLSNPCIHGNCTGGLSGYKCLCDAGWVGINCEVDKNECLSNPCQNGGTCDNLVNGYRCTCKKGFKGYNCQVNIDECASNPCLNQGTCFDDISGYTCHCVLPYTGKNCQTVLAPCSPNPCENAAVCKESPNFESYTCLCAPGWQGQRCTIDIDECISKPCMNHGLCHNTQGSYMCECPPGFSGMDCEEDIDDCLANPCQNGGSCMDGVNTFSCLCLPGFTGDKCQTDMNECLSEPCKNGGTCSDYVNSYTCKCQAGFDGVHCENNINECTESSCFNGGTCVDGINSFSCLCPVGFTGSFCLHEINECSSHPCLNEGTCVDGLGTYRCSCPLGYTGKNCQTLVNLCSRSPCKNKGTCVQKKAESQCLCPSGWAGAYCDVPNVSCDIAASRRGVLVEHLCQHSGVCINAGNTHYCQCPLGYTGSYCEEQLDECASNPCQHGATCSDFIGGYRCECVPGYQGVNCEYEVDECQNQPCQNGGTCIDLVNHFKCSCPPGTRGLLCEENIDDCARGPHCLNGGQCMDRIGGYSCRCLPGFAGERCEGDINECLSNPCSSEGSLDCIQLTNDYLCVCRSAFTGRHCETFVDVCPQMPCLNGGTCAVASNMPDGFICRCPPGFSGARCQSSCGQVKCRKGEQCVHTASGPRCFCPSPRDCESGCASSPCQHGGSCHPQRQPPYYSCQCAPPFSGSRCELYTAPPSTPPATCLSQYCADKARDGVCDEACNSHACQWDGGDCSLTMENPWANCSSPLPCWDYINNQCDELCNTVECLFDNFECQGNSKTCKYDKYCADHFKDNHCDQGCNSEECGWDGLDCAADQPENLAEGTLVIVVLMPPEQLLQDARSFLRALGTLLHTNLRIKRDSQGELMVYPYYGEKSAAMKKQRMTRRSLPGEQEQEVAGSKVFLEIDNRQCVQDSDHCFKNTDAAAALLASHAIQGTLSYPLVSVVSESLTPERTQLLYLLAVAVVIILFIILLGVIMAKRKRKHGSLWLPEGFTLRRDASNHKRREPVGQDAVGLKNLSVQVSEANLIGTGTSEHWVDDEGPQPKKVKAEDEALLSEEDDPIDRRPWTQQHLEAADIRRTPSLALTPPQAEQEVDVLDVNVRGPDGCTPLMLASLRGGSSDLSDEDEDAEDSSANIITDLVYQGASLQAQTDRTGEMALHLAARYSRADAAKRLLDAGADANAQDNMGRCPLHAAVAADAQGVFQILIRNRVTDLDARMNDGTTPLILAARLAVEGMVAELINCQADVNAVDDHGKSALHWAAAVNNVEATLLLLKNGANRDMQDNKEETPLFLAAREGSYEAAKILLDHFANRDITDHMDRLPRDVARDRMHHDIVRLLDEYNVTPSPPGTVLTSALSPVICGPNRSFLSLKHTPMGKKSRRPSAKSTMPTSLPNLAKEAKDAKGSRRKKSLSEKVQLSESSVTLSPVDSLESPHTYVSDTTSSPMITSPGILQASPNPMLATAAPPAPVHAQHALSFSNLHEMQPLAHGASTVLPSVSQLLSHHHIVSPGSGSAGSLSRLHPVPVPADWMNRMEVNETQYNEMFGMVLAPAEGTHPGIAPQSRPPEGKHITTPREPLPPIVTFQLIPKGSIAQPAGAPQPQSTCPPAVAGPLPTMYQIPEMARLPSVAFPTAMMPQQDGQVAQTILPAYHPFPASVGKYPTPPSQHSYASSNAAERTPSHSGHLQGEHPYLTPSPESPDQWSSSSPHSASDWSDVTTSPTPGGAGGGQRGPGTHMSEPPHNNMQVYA

Turning to `CC(C)C(=C=CC[C@@H](O)c1ccccc1OCCO)CCO`, the composite z-score in [1] was -0.386; in assay [2], -0.193; in [3], -0.115; in assay [4] it was 0.269; in [5], 0.0761; in assay [6], 1.71. In addition, the composite z-score is 1.36 in [7], 0.285 in [9] and -0.214 in assay [10]. Besides, in assay [8], the z-score was -1.6 (inactive).

With `O=C1O[C@H](c2ccccc2)[C@H](c2ccccc2)N2[C@H]1[C@@H](C(=O)Nc1nc3ccccc3s1)[C@]1(C(=O)Nc3ccc(C#CC4(O)CCCCCC4)cc31)[C@H]2c1ccc(OCCO)cc1`, the composite z-score was -0.317 in [1]; 0.792 in assay [2]; -0.129 in assay [3]; 0.805 in [4]; 0.642 in assay [5]; 1.7 in assay [6]. The results for the composite z-score in assay [7], in assay [9] and in assay [10] were 1.06, 0.395 and 0.0413, respectively. In [8], the z-score is 1.97 (inactive).

On to `COc1ccc([Si](C)(C)[C@H]2[C@H](CCO)O[C@@]3(C(=O)N(Cc4ccc(N5C(=O)COc6ccccc65)cc4)c4ccccc43)[C@@H]2C)cc1`, for which the composite z-score was 0.0421 in assay [1]; -0.271 in [2]; -0.14 in assay [3]; -0.164 in assay [4]; -0.24 in assay [5]; 0.774 in assay [6]. The composite z-score was 0.474 in [7], -0.148 in [9] and 0.0129 in [10]. Further, in [8], the z-score is -3.99 (inactive).

In the case of `C=CCN1C(=O)[C@]2(O[C@H](CCO)[C@@H]([Si](C)(C)c3ccc(OC)cc3)[C@@H]2C)c2cc(N3C(=O)c4cccc5cccc3c45)ccc21`, the composite z-score in [1] is -0.0848; in [2], 0.326; in assay [3] it was -0.1; in [4], 0.607; in assay [5] it was 0.322; in assay [6], 0.828. For the same compound, the figures for the composite z-score in assay [7], in assay [9] and in assay [10] were 1.2, -0.17 and -0.236, respectively. In [8], the z-score was -2.66 (inactive).

With `COCCOC(=O)N1C(=O)[C@@]2(c3cc(C#CC4=CCCCC4)ccc31)[C@H](c1ccc(O)cc1)N1[C@H](c3ccccc3)[C@H](c3ccccc3)OC(=O)[C@H]1[C@@H]2C(N)=O`, the composite z-score in assay [1] was -0.456; in [2] it was 0.185; in assay [3] it was -0.0899; in [4] it was 0.54; in [5] it was 0.592; in assay [6] it was 0.324. The composite z-score was 0.978 in [7], 0.327 in assay [9] and 0.154 in assay [10]. In addition, the z-score in [8] is 0.189 (inactive).

Take `CC(C)(C)C(=O)N[C@@H](c1ccc(Cl)cc1)[C@]1(C)C[C@H]1C1CCCCC1`: the composite z-score came out at 1.05 in assay [1]; 0.845 in assay [2]; 0.282 in assay [3]; 0.57 in assay [4]; 1.51 in [5]; 2.09 in [6]. In addition, the composite z-score in assay [7] amounted to 1.19; in [9] it was 1.47; in assay [10] it was 0.0053. Further, the z-score in assay [8] was -1.52 (inactive).

Consider `COCCCN1C(=O)[C@@]2(c3ccc([N+](=O)[O-])cc3)CC(=O)N(C3CCCCC3)[C@@H]2c2ccc(CO)cc21`, for which the composite z-score in [1] is -0.246; in [2], 0.178; in assay [3], -0.153; in assay [4], -0.118; in assay [5] it was -0.537; in assay [6], -0.214. Also, the composite z-score in assay [7] is 0.467; in [9] it was -0.036; in assay [10] it was -0.134. Besides, the z-score in assay [8] is 1.07 (inactive).

Consider `COCCOC(=O)N1C(=O)[C@@]2(c3cc(C#CC4=CCCCC4)ccc31)[C@H](C(N)=O)[C@H]1C(=O)O[C@H](c3ccccc3)[C@H](c3ccccc3)N1[C@@H]2c1ccc(OCCO)cc1`, for which the composite z-score was -0.809 in assay [1]; 0.897 in assay [2]; -0.0009 in assay [3]; 0.806 in assay [4]; 0.254 in assay [5]; 0.514 in assay [6]. The composite z-score in [7] is 1.19; in assay [9] it was -0.335; in assay [10] it was -0.237. For the same compound, the z-score in assay [8] was -0.408 (inactive).

With `COC(=O)[C@@]1(Cc2ccccc2)[C@H]2c3cc(C(=O)N4CCCC4)n(Cc4cccc5ccccc45)c3C[C@H]2CN1C(=O)c1ccccc1`, the composite z-score in assay [1] came out at 1.79; in assay [2], 0.0848; in [3], 0.705; in [4], 0.913; in assay [5] it was 1.63; in [6] it was 1.49. The composite z-score is 1.21 in assay [7], 2.03 in [9] and 0.869 in assay [10]. Also, the z-score in assay [8] is -0.165 (inactive).

Take `C=CCC(OC(C)=O)[C@@H]1[C@@H](N(Cc2ccc(-c3cccc(C(F)(F)F)c3)o2)C(=O)c2ccc(-c3ccccc3)cc2)c2cc(OCCCO)ccc2N1C(=O)c1ccc(-c2ccccc2)cc1` (stereo not given in full): the composite z-score in [1] is 0.0961; in assay [2], -0.233; in [3], -0.0242; in assay [4], 0.232; in [5], 0.242; in [6], 0.0249. In addition, the values for the composite z-score in assay [7], in [9] and in [10] were -0.825, 0.13 and -0.0994, respectively. Also, in assay [8], the z-score was -0.245 (inactive).

For `O=C1O[C@H](c2ccccc2)[C@H](c2ccccc2)N2[C@H]1[C@@H](C(=O)O)[C@]1(C(=O)Nc3ccc(C#CC4=CCCCC4)cc31)[C@H]2c1ccccc1OCCO`, the composite z-score is 0.943 in assay [1]; 0.914 in assay [2]; -0.0885 in [3]; 0.729 in assay [4]; 1.01 in assay [5]; 1.69 in [6]. Also, the values for the composite z-score in assay [7], in assay [9] and in assay [10] were 0.994, 0.792 and 1.13, respectively. For the same compound, the z-score in [8] is 0.755 (inactive).

Regarding `CCCCC=C[C@@H](NC(=O)Oc1cccc(C(F)(F)F)c1)c1ccccc1`, the composite z-score turned out to be 1.56 in assay [1]; 0.974 in [2]; 0.84 in [3]; 1.03 in assay [4]; 1.55 in [5]; 1.47 in assay [6]. In addition, the composite z-score in [7] came to 1.11; in assay [9], 2.02; in [10], 2.27. For the same compound, the z-score in [8] is -3.84 (inactive).

Regarding `Cc1ccc(S[C@]2(C(=O)NCC(C)C)CC(=O)N(Cc3cc(C(F)(F)F)cc(C(F)(F)F)c3)[C@@H]2c2ccc(CO)cc2I)cc1`, the composite z-score in assay [1] is 1.61; in [2], -0.367; in [3], -0.113; in [4], -0.637; in assay [5], -1.1; in assay [6], 1.13. Further, the composite z-score was 0.102 in [7], 0.0584 in assay [9] and -0.216 in assay [10]. In [8], the z-score is -0.286 (inactive).

For `CCOC(=O)C[C@H]1[C@H](OC(=O)Cc2ccc3c(c2)OCO3)[C@@H](NC(=O)c2ccc(-c3ccccc3)cc2)c2cc(OCCCO)ccc2N1C(=O)Cc1ccc(OC)cc1`, the composite z-score is -0.429 in [1]; 0.816 in assay [2]; -0.0636 in assay [3]; 0.412 in assay [4]; 0.819 in assay [5]; 0.337 in [6]. The composite z-score is 0.269 in assay [7], 0.339 in assay [9] and -0.415 in [10]. For the same compound, the z-score in [8] is -3.25 (inactive).

As to `[N-]=[N+]=NCc1ccccc1[C@@H]1OC(c2ccc(OCCCO)cc2)=N[C@]1(CCS(=O)(=O)c1ccccc1)C(=O)NCCN1CCOCC1`, the composite z-score in assay [1] was 0.21; in assay [2], 0.631; in assay [3], 0.269; in [4] it was 0.918; in assay [5], 1.65; in assay [6], 1.99. Also, the composite z-score was determined as 1.31 in assay [7], 1.87 in assay [9] and 0.156 in [10]. Also, the z-score in [8] is 1.97 (inactive).

`COC(=O)c1c(CC[C@@H](CO)NC(=O)N2CCC[C@H]2Cn2cc(-c3ccccn3)nn2)oc(C(C)=O)c1C(=O)OC`: the composite z-score in [1] is -0.508; in assay [2], -0.0298; in [3] it was -0.1; in assay [4], 0.639; in assay [5], -0.357; in assay [6] it was 0.963. The composite z-score in [7] is 0.808; in assay [9], -0.0939; in assay [10], -0.0427. In addition, the z-score in [8] was 0.634 (inactive).

Source of the values: PubChem BioAssay.
